BRCA1 expr act = increases BRCA1 expression; MCF7-BRCA1-FFLuc reporter, luminescence, 48 h; response scale: scaled: vehicle 0%, 10 µM genistein 100%; Potency, µM (top dose mostly 46.1 µM), usual class: activators; 1.1% of 380,000 active; further: nearly all actives have a fitted effect of over 80% in size
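48 h compound treatment of MCF7-BRCA1-FFLuc cells (phenol-red free MEM, 37 °C), then 15 min with luciferase substrate and luminescence imaging.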
Akt phos inh = blocks phosphorylation of Akt; 0.32% of 360,000 active; Neuro2A IGF-stimulated pAkt S473 HTRF, 20 min; hits give low values; activity change, % for hits at 50 µM; in the data active means activity change below about -80%; inconclusive means mostly about -51% to -80%
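Single-point screen (50 µM final compound) in Neuro2A cells stimulated 20 min with 6 nM IGF at 37 deg C. After lysis, Ser473-phosphorylated Akt read by HTRF (ex 330 nm, em 615/665 nm) as the 665/615 ratio.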
TCR act = activates T cell receptor signaling; 330,000 tested, under 10 active; Potency, µM (doses to about 9.22 µM), usual class: activators; primary human leukocytes, anti-CD3, IL-2 HTRF, 48 h
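Primary human leukocytes incubated 48 hr with anti-CD3 beads plus compound, without co-stimulation. Secreted IL-2 measured by HTRF (europium cryptate/d2 anti-IL-2 pair, 320 nm excitation, 665 nm emission).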
PINK1 expr mod = PINK1 expression modulation; PINK1 immunofluorescence, high-content cytometry, 24 h; Potency, µM (highest dose often 76.6 µM), most hits filed as activators; 0.2% of 410,000 active; AID 624263; active means well fitted activation curve with a large enough effect; inconclusive means small, poorly fitted or top-dose-only effect; cell line not stated here; further: nearly all actives have a fitted effect of over 65% in size
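PINK1 protein, normally rapidly degraded, was detected by immunofluorescence after 24 hour compound treatment of a stable cell line. Titration data (5 concentrations) came from laser-scanning cytometry, with CCCP-treated wells as controls.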
Of the large screens only hits and unclear results are named; the others gave an inactive call. Most compounds without a hit are left out; they make up all but 1.5% or so of the library. Unless noted, the call rests on the fitted dose curve; in most records, active means well fitted curve in the direction sought with a large enough effect; inconclusive means small, poorly fitted or top-dose-only effect, or another doubt; inactive means no such curve, though single readings can be large; an effect the other way counts as inactive or inconclusive.

O=C(Nc1cccc(Cl)c1)N1CCCC1	none (no result: TCR act)
Cc1c(OCc2ccccc2)c(=O)ccn1Cc1ccc(Cl)cc1	Akt phos inh -115%
COc1cc(NC(=O)c2noc3c2CCC3)c(OC)cc1Cl	PINK1 expr mod 11µM (no result: TCR act)
CCNc1nc(-c2ccc(Cl)cc2)cs1	BRCA1 expr act 2.82µM
Cn1c(SCC2CCCO2)nnc1C1CCN(Cc2ccc(-c3cccc(Cl)c3)o2)CC1 (centres undefined)	none (no result: BRCA1 expr act, Akt phos inh, TCR act)
Cn1c(C(=O)NCC2CCCO2)cc2c(=O)[nH]c3ccccc3c21 (centres undefined)	none
COc1ccccc1C1CN(CCNC(=O)c2cnsn2)Cc2ccccc2O1 (centres undefined)	none (no result: BRCA1 expr act, Akt phos inh, TCR act)
CCC(C)NS(=O)(=O)c1ccc(OCC(=O)Nc2ccc(F)cc2F)cc1 (centres undefined)	Akt phos inh -111%
CCN(N=O)c1ccc(/C=C/c2ccnc3ccccc23)cc1	none (no result: Akt phos inh, TCR act)
CN(C)CC(C)(C)CNC(=O)c1cnn(-c2ncc3c(n2)-c2ccccc2CC3)c1-c1ccco1	none (no result: BRCA1 expr act, Akt phos inh, TCR act)
COc1cc(-c2cnc3ccccc3c2)cc2c1OCCN(C(=O)CCn1nc(C)cc1C)C2	none (no result: BRCA1 expr act, Akt phos inh, TCR act)
Nc1nc(-c2cccc(Br)c2)cs1	BRCA1 expr act 11µM, PINK1 expr mod inconclusive (no result: TCR act)
COc1ccc(N2C(=O)[C@@H]3C[C@H]2CN3Cc2cccn2-c2ccccn2)cc1Cl	none (no result: BRCA1 expr act, Akt phos inh, TCR act)
OC(c1ccc(F)cc1)c1ncc(-c2ccccc2Cl)[nH]1 (centres undefined)	BRCA1 expr act 11µM (no result: TCR act)
CCN(Cc1ccccc1)S(=O)(=O)c1ccc(S(=O)(=O)N(Cc2ccccn2)Cc2ccco2)cc1	PINK1 expr mod 11µM (no result: TCR act)
COc1ccc(NC(=O)CCS(=O)(=O)c2cccc3nonc23)cc1	none
O=C(Nc1ccc2nc(SCC(=O)N3CCCc4ccccc43)sc2c1)c1cccc(Cl)c1	none (no result: BRCA1 expr act, Akt phos inh, TCR act)
CC#CCCCC(=O)Nc1ccc(C(=O)O)cc1	none
Cc1cccc2cc(CN(Cc3nnnn3C3CCCCC3)C3CCCC3)c3nnnn3c12	Akt phos inh -116%
CCCn1ncc2c(Nc3ccc(C)c(C)c3)ncnc21	BRCA1 expr act 8.9µM
O=C(Nc1ccc2c(c1)oc1ccccc12)N1CCOCC1	BRCA1 expr act 6.3µM
COc1ccc(-n2ncc3c(Nc4cccc(C)c4)ncnc32)cc1	BRCA1 expr act inconclusive
COc1cc(/C=N/n2c(C)n[nH]c2=S)ccc1OCc1ccc(F)cc1	BRCA1 expr act 5.6µM
COc1cccc(-c2cnc(C(O)c3ccc(F)cc3)[nH]2)c1 (centres undefined)	BRCA1 expr act 13µM (no result: TCR act)
O=C(Nc1ccsn1)c1ccc(Cl)cc1Cl	BRCA1 expr act 2.5µM
Cc1ccc(C)c(OCc2nc(-c3cccnc3)no2)c1	PINK1 expr mod inconclusive (no result: TCR act)
Cc1cc(Cl)ccc1OC(C)C(=O)OCC(=O)Nc1ccc2[nH]c(=O)[nH]c2c1 (centres undefined)	none
O=C(NCC1CC1)Nc1cccc(Cl)c1	none
CC(=O)N1N=C(c2ccc(C)cc2)CC1c1ccco1 (centres undefined)	BRCA1 expr act 13µM
Cn1c(C(=O)NCc2ccccc2)cc2oc3ccccc3c21	none
Cc1ncc2c(c1CNC(=O)c1cncs1)CCN(C(=O)c1ccc(C(C)(C)C)cc1)C2	none (no result: BRCA1 expr act, Akt phos inh, TCR act)
O=C(Cc1cccs1)N/N=C/C(Br)=C/c1ccccc1	BRCA1 expr act 5µM (no result: TCR act)
Clc1ccccc1CSc1cc2c(nn1)-c1ccccc1CC2	BRCA1 expr act 4µM
CCOC(=O)N1CCC(n2c(SCC(=O)Nc3nccs3)nc3ccsc3c2=O)CC1	Akt phos inh -81% (no result: TCR act)
Cc1cc(C)cc(Nc2cc(=O)n(C3CCCCC3)c(=O)[nH]2)c1	PINK1 expr mod inconclusive
C/C(=N\O)c1sc(-c2ccccc2)nc1C	BRCA1 expr act 2.51µM
CCc1ccc(Oc2cc(C)nc(N)n2)cc1	BRCA1 expr act 3.16µM
COc1nc(-c2ccc(C)cc2)ccc1-c1noc(-c2cccnc2)n1	Akt phos inh -105%
COc1ccc(-c2csc(Nc3ncccc3C)n2)cc1	BRCA1 expr act inconclusive
O=C(CCCOc1ccc(Cl)cc1)N1CCCCC1	BRCA1 expr act 12.6µM (no result: PINK1 expr mod)
Cc1cc(=O)[nH]c(SCn2nnc3ccccc3c2=O)n1	Akt phos inh -99%, PINK1 expr mod inconclusive
CCSc1ccc(-c2ccc(C)cc2)nn1	BRCA1 expr act 2.51µM
COc1cc(OC)c(OC)cc1CN1CCCC(n2cc(C(=O)N3CCCCC3)nn2)C1 (centres undefined)	none (no result: BRCA1 expr act, Akt phos inh, TCR act)
Cc1ccc(S(=O)(=O)N/N=C/c2cc(Br)c(C)o2)cc1	Akt phos inh -95.4%
Cc1ccc(N=Nc2c(N)nn(-c3ccccc3)c2N)cc1	none
Cc1cccnc1NCc1ccc(O)c2ncccc12	PINK1 expr mod 14µM
CCC1(C2CCN(Cc3cccc(Cl)c3)CC2)NC(=O)N(CC2COc3ccccc3O2)C1=O (centres undefined)	none (no result: BRCA1 expr act, Akt phos inh, TCR act)
CC1CCN(S(=O)(=O)c2cccc(C(=O)NCc3cccs3)c2)CC1	none
CCc1cc(=O)oc2c(C)c3c(cc12)CN(CCc1ccccc1)CO3	none (no result: BRCA1 expr act, Akt phos inh, TCR act)
O=C(NCCC1=CCCCC1)c1cnsn1	BRCA1 expr act inconclusive
CCc1c(C)nc2cc(-c3ccc(OC)cc3)[nH]n2c1=O	BRCA1 expr act 8.9µM
O=c1cc(-c2ccsc2)oc2ccc(-c3ccc4cc[nH]c4c3)cc12	BRCA1 expr act 5.6µM
O=C(NCCc1nnc2n1CCN(CC1CC=CCC1)CC2)c1ccc(F)cc1 (centres undefined)	none (no result: BRCA1 expr act, Akt phos inh, TCR act)
O=c1c(N2CCCCC2)coc2ccccc12	BRCA1 expr act 8.9µM
CCCc1ccc(Oc2cc(Cl)nc(N)n2)cc1	none
COC(c1ccccc1)c1nnc(CCC(=O)N(C)Cc2cccc(-n3cccn3)c2)o1 (centres undefined)	BRCA1 expr act 12.6µM
Cc1c(CCNC=O)cc(C)c2c3c(oc12)CCCC3	BRCA1 expr act 10µM
CCc1cc(C(=O)NCC2Cc3cc(-c4ccccc4C(C)=O)ccc3O2)no1 (centres undefined)	none (no result: BRCA1 expr act, Akt phos inh, TCR act)
CCC1(C2CCN(C(=O)c3ccccc3C(C)=O)CC2)NC(=O)N(CCc2scnc2C)C1=O (centres undefined)	none (no result: BRCA1 expr act, Akt phos inh, TCR act)
COc1ccc(-c2cc3nc4ccccc4n3c(N)c2C#N)cc1	BRCA1 expr act 4µM
CCN(CC)c1ccc(/C=C/c2ccc3ccccc3n2)cc1	PINK1 expr mod inconclusive (no result: Akt phos inh, TCR act)
Cc1cnc(-n2ncc(C(=O)NCC(C)(C)N3CCOCC3)c2C)nc1-c1cccs1	none (no result: BRCA1 expr act, Akt phos inh, TCR act)
Cc1sc(=NC(=O)c2ccco2)n(C)c1-c1ccc(Cl)cc1	BRCA1 expr act 6.31µM
COc1ccc(C(=O)c2sc(Nc3ccccc3)nc2C)cc1	none
CCN=C1S/C(=C\c2ccc(N3CCOCC3)cc2C)C(=O)N1CC	none
CC(C=NNc1ccc([N+](=O)[O-])cn1)=Cc1ccccc1	BRCA1 expr act inconclusive, PINK1 expr mod 28µM
Cc1ccc(OCc2ccc(C(=O)Nc3nccs3)o2)cc1	none
N/C(=N\OC(=O)c1cccc(Br)c1)c1ccc([N+](=O)[O-])cc1	none
O=C(c1ccc(COc2ccc(Cl)cc2)cc1)N1CCCCC1	BRCA1 expr act 3.16µM

Compound activity from PubChem BioAssay.
